NS1 function inh = inhibitors of influenza NS1 protein function. AID 2326. hit rate 0.4% among 270,000. Potency, µM (top dose mostly 46.1 µM), inactives show top-dose activity, positive = more growth; further: potency means the concentration at half of the fitted maximal effect; actives are rising curves; nearly all actives have a fitted effect of over 50% in size
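S. cerevisiae expressing influenza A NS1, grown in glucose, washed, then diluted 1:100 into pH 6.0 -URA galactose medium with 23 nl compound. Growth recovery read as OD600; NS1-free strain serves as control.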
CHX counter = counter-screen hit for Shiga toxin inhibitors, cycloheximide; cell reporter, cycloheximide protein synthesis inhibition counterscreen; max response, %; hit rate 12% among 300,000; in the data active means max response mostly above about 13%, no sharp cut-off; inactive means mostly below about 14%; further: read at 38.3 µM for the half of the compounds with a filed dose; 0% is about no effect
Shiga toxin inh = inhibitors of Shiga toxin in Vero cells. inhibition, % at 38.7 µM. AID 2315. hit rate 9.2% among 290,000. Vero cells, Shiga toxin protein synthesis inhibition reporter; in the data active means inhibition mostly above about 28%, no sharp cut-off; inactive means mostly below about 43%; further: 0% is about no effect
Pf growth 96h = P. falciparum growth inhibition at 96 hour, primary screen for plastid delayed-death inhibitors; P. falciparum luciferase reporter growth, 96 h; Potency, µM (titrated, usually from 28.7 µM), for inactives: top-dose activity change, negative = inhibition, hits mostly inhibitors; hit rate 6.9% among 320,000; AID 504834; active means well fitted inhibition curve with a large enough effect; inconclusive means small, poorly fitted or top-dose-only effect, or another doubt; inactive means no such curve, though single readings can be large or run the other way; further: potency means the concentration at half of the fitted maximal effect; on the % scale 0 is the no-effect control and ±100 the full control effect
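Erythrocytes infected with luciferase-expressing P. falciparum were dispensed at 2% hematocrit and 0.05% parasitemia (final), then incubated with compounds 96 hours at 37 C in 5% CO2. Luminescence after detection reagent addition reported growth.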
SARS PLP yeast = inhibitors of SARS-CoV papain-like protease in yeast | S. cerevisiae expressing SARS-CoV PLpro, growth rescue | Potency, µM (series often up to 32.9 µM), without a hit: at the top dose activity, positive = growth rescue, hits mostly activators | hit rate 0.19% among 330,000; further: potency means the concentration at half of the fitted maximal effect; 0% is about no effect; nearly all actives have a fitted effect of over 55% in size
Pf growth 48h = P. falciparum growth inhibition at 48 hours (one generation) | P. falciparum luciferase growth in erythrocytes, 48 h | Potency, µM (highest dose often 28.7 µM), inactives show at the highest dose activity change, negative = inhibition, actives largely listed as inhibitors | hit rate 5.9% among 310,000; active means well fitted inhibition curve with a large enough effect; inconclusive means small, poorly fitted or top-dose-only effect, or another doubt; inactive means no such curve, though single readings can be large or run the other way; further: potency means the concentration at half of the fitted maximal effect; on the % scale 0 is the no-effect control and ±100 the full control effect
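Read-out is firefly luciferase luminescence from an integrated reporter in P. falciparum, so falling signal marks reduced parasite growth. Infected erythrocytes were at 2% hematocrit and 0.1% parasitemia (final) in Albumax-supplemented RPMI 1640.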
The depositor's hits bear a star; i = inactive; ? = inconclusive; . = no result given. Rows were chosen to be rich in hits. Some 21% of all compounds tested hit in one or more screens of this group. Unless noted, the call rests on the fitted dose curve.

SMILES	NS1 function inh	CHX counter	Shiga toxin inh	Pf growth 96h	SARS PLP yeast	Pf growth 48h
Cc1cc(C)n(-c2nnc(NC34CC5CC(CC(C5)C3)C4)nn2)n1	3%	37*	21*	2.9µM*	-31%	3.3µM*
N#CCCn1cc(/C=N/NC(=O)c2ccncc2)c(-c2ccc(F)cc2)n1	2%	-1	-2	0%	-12%	8%
Brc1c(-c2ccc3c(c2)OCO3)nc2ncccn12	0%	20*	33*	?	-2%	67%
CN(CC(=O)Nc1ccccc1Br)C(=O)CCCSc1nc2ccccc2[nH]1	.	.	.	?	28%	-19%
CCOC(=O)C1(Cc2cccc(Cl)c2)CCCN(C(=O)CCN2CCCC2=O)C1 (stereo not drawn)	0%	25*	31	-8%	?	0%
C/C(=N\O)c1sc(-c2ccccc2)nc1C	.	46*	98*	i	-7%	478%
COc1ccccc1N1CCN(C(=O)c2ccc3c(Cl)c4c(nc3c2)CCCC4)CC1	-33%	-3	-8	12µM*	-68%	-3%
O=C(COC(=O)c1c(F)cccc1F)c1ccc[nH]1	-5%	38*	82*	48%	-2%	?
CCOC(=O)c1nn(-c2ccc(F)cc2)c2nc(Nc3ccccc3)cc(=O)n12	?	-2	-2	1%	19%	11%
Cc1c(NC(=O)C(C)NCC2CCCO2)c(=O)n(-c2ccccc2)n1C (stereo not drawn)	2%	7	-6	?	17%	14%
CC(=O)Nc1sc2c(c1C(N)=O)CCN(Cc1ccccc1)C2	-3%	-1	21	29%	0%	1%
CC(=O)CCc1c[nH]c2c(C(=O)O)cccc12	?	-2	12	12µM*	-2%	22%
COc1cccc(-c2cc(C(=O)N3CCN(Cc4ccccc4)CC3)no2)c1	-28%	17	73	.	-6%	12%
CC(C)C(=O)Nc1ccc2c(c1)C(=O)N(CCC(=O)O)C2=O	3%	-1	6	19%	-3%	7%
CCn1c(CCNC(=O)c2ccccc2Cl)n[nH]c1=S	6%	10	-23	?	6%	?
Cc1cc(Nc2ccc(F)cc2C)n2nc(C)nc2n1	-2%	-8	-12	1%	-11%	.
Cc1ccc(-c2csc(N3CCN(S(=O)(=O)c4ccc5c(c4)NC(=O)CO5)CC3)n2)cc1	11%	-3	14	?	-1%	?
CCN(CC)S(=O)(=O)c1ccc(-c2csc(C)n2)s1	-7%	7	13	34%	0%	43%
CCCC[C@@H]1CCCO[C@@](C(=O)NCc2ccc(C)o2)(C(F)(F)F)C1	.	-3	4	.	.	.
CCC1(c2ccccc2)NC(=S)N(c2ccc(C)cc2)N1 (stereo not drawn)	.	27*	54	?	11%	2%
CCN(C(=O)c1ccc2c(Cl)c3c(nc2c1)CCC3)c1cccc(C)c1	-1%	22*	16	?	-2%	?
CSc1nccc(N/N=C/c2ccccc2)n1	-5%	59*	90*	341%	-4%	201%
O=C1CCCC2=C1C(c1ccc(O)c(O)c1)Nc1ccc3ncccc3c12 (stereo not drawn)	.	14	33*	3%	0%	-14%
c1ccc(CSC2=NCCS2)cc1	.	29	120*	-16%	2%	17%
Brc1cc2c(cc1/C=N/Nc1nc(N3CCCCC3)nc(N3CCCCC3)n1)OCO2	.	6	22	?	-3%	?
COc1ccc(C2CC(c3cccs3)=NN2C(=O)CSC2=NCCS2)cc1 (stereo not drawn)	21%	23	20	?	-1%	?
Cc1nc(CSc2ccc(Cl)cc2)cs1	-2%	36*	111*	27%	0%	.
CCc1nnc(NC(=O)Cn2nc(-c3ccccc3OC)ccc2=O)s1	6%	1	-5	-21%	9%	19%
